Results filed as inconclusive are left out. Calls of active or inactive are those of the source. The calls were made as follows, unless noted: active = hit-call score of the fitted dose curve at least 0.9, where 1 is the maximum; inconclusive = response in the unintended direction; inactive = score below 0.9.
Columns and labels:
[1] = Tanguay_ZF_120hpf_YSE_legacy: (Legacy) Oregon State University Tanguay Lab 120 Hour Post-fertilization zebrafish Assay for Yolk Sac Edema (AID 2283634)
Summary of the method: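 Binary brightfield scoring of yolk sac edema at 120 hpf; DMSO baseline, gain-of-signal fitting. Dechorionated 5D larvae, one per well, static exposure 6–120 hpf, 28C, 0.64% DMSO. Dead embryos not scored.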

[2] = Tanguay_ZF_120hpf_AXIS_legacy: (Legacy) Oregon State University Tanguay Lab 120 Hour Post-fertilization zebrafish Assay for Body Axis Malformation (AID 2283635)
Summary of the method: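 Embryos: 5D wild-type, pronase-dechorionated 4 hpf; static exposure 6–120 hpf, 28C, sealed, dark, 1 embryo/well, 0.64% DMSO. 120 hpf axis malformation scored present/absent; dead embryos excluded. Analysed as gain of signal vs DMSO.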

[3] = Tanguay_ZF_120hpf_EYE_legacy: (Legacy) Oregon State University Tanguay Lab 120 Hour Post-fertilization zebrafish Assay for Eye Malformation (AID 2283636);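 also: binary presence or absence of eye malformation scored by brightfield in 120 hpf larvae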
Summary of the method: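 Dechorionated wild-type Tropical 5D zebrafish embryos were exposed statically from 6 hpf, one per well, to 120 hpf at 28C in sealed, foil-covered plates with 0.64% DMSO. Eye malformation was scored present/absent by brightfield microscopy against DMSO controls.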

[4] = Tanguay_ZF_120hpf_SNOU_legacy: (Legacy) Oregon State University Tanguay Lab 120 Hour Post-fertilization zebrafish Assay for Snout Malformation (AID 2283637)
Summary of the method: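 Tropical 5D wild-type zebrafish embryos, dechorionated with pronase at 4 hpf, were exposed singly from 6 hpf to 120 hpf statically at 28C in 0.64% DMSO. Snout malformation was scored present/absent by brightfield microscopy, fitted against DMSO.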

[5] = Tanguay_ZF_120hpf_JAW_legacy: (Legacy) Oregon State University Tanguay Lab 120 Hour Post-fertilization zebrafish Assay for Jaw Malformation (AID 2283638)
Summary of the method: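 Binary jaw-malformation calls at 120 hpf by brightfield imaging; DMSO (0.64% v/v) = baseline. Embryos: 5D wild-type, pronase-dechorionated, one per well from 6 hpf, static exposure, 28C, sealed, dark.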

[6] = Tanguay_ZF_120hpf_OTIC_legacy: (Legacy) Oregon State University Tanguay Lab 120 Hour Post-fertilization zebrafish Assay for Otic Vesicle Malformation (AID 2283639)
Summary of the method: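 Tropical 5D wild-type zebrafish embryos statically exposed in 0.64% DMSO at 28C until 120 hpf; 5uM trimethyltin chloride as positive control. Otic vesicle malformation scored present/absent by brightfield; dead embryos not scored; gain fitted versus DMSO.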

[7] = Tanguay_ZF_120hpf_BRAI_legacy: (Legacy) Oregon State University Tanguay Lab 120 Hour Post-fertilization zebrafish Assay for Brain Malformation (AID 2283641)
Summary of the method: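 Read-out: binary brain morphology call at 120 hpf (brightfield), fitted in gain-of-signal direction vs DMSO. Wild-type Tropical 5D embryos, static exposure, 28C, 0.64% DMSO final; 5uM trimethyltin chloride as positive control.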

[8] = Tanguay_ZF_120hpf_PFIN_legacy: (Legacy) Oregon State University Tanguay Lab 120 Hour Post-fertilization zebrafish Assay for Pectoral Fin Malformation (AID 2283648);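 also: each larva judged yes or no for fin defect by brightfield with dead larvae skipped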
Summary of the method: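 Tropical 5D wild-type embryos, dechorionated with pronase at 4 hpf, were placed singly in wells at 6 hpf and statically exposed until 120 hpf at 28C, sealed and dark, with 0.64% (vol/vol) final DMSO; pectoral fin malformation scored present/absent.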

[9] = Tanguay_ZF_120hpf_CFIN_legacy: (Legacy) Oregon State University Tanguay Lab 120 Hour Post-fertilization zebrafish Assay for Caudal Fin Malformation (AID 2283649)
Summary of the method: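 Dechorionated 5D wild-type zebrafish, static exposure 6–120 hpf, 28C, sealed and dark, 0.64% v/v DMSO final. Binary fin-malformation call at 120 hpf, brightfield; gain of signal vs DMSO baseline.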

[10] = Tanguay_ZF_120hpf_PIG_legacy: (Legacy) Oregon State University Tanguay Lab 120 Hour Post-fertilization zebrafish Assay for Pigmentation Malformation (AID 2283650)
Summary of the method: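 Tropical 5D wild-type zebrafish embryos, dechorionated with pronase at 4 hpf, were exposed singly from 6 hpf to 120 hpf statically at 28C in sealed, dark plates with 0.64% DMSO; pigmentation scored present/absent by brightfield microscopy, fitted against DMSO.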

[11] = Tanguay_ZF_120hpf_CIRC_legacy: (Legacy) Oregon State University Tanguay Lab 120 Hour Post-fertilization zebrafish Assay for Circulatory Malformation (AID 2283651)
Summary of the method: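 Dechorionated wild-type 5D zebrafish embryos, one per well, statically exposed from 6 to 120 hpf at 28C with 0.64% DMSO; circulatory malformation scored present/absent by brightfield microscopy at 120 hpf, dead embryos excluded.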

[12] = Tanguay_ZF_120hpf_TRUN_legacy: (Legacy) Oregon State University Tanguay Lab 120 Hour Post-fertilization zebrafish Assay for Truncated Body (AID 2283655)
Summary of the method: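 Whole-embryo zebrafish screen: dechorionated 5D embryos, static exposure 6–120 hpf, 28C, sealed foil-covered plates, 0.64% DMSO. Binary truncation call; gain of signal versus DMSO baseline.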

[13] = Tanguay_ZF_120hpf_NC_legacy: (Legacy) Oregon State University Tanguay Lab 120 Hour Post-fertilization zebrafish Assay for Notochord and Tail Malformation (AID 2283656)
Summary of the method: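 Dechorionated Tropical 5D wild-type zebrafish embryos, one per well from 6 hpf, statically exposed to 120 hpf at 28C in 0.64% DMSO final. Notochord distortion scored present/absent by brightfield; dead embryos excluded.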

[14] = Tanguay_ZF_120hpf_TR_legacy: (Legacy) Oregon State University Tanguay Lab 120 Hour Post-fertilization zebrafish Assay for Touch Response (AID 2283667)
Summary of the method: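 Tropical 5D wild-type zebrafish embryos were exposed statically in sealed, foil-covered plates at 28C until 120 hpf, with 0.64% (vol/vol) final DMSO. Touch response was scored as present or absent; embryos that died were not scored.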

[15] = STM_H9_OrnithineISnorm_perc: Stemina devTOX quickPredict H9 human embryonic stem cell (hESC)-based Assay for Ornithine (ORN) Metabolite Biomarker, Normalized (AID 2283712; active = hit-call score of the fitted dose curve at least 0.9, where 1 is the maximum; inactive = score below 0.9;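 also: ornithine released into spent medium during last day measured by mass spectrometry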)
Summary of the method: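 Undifferentiated H9 hESCs exposed 72 h with daily media and compound renewal; final 24-h conditioned medium analysed by UPLC-HRMS. Ornithine peak area normalised to spiked C13 standard and to median 0.1% DMSO control; viability by CellTiter-Fluor.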

[16] = STM_H9_CystineISnorm_perc: Stemina devTOX quickPredict H9 human embryonic stem cell (hESC)-based Assay for Cystine (CYSS) Metabolite Biomarker, Normalized (AID 2283713; active = hit-call score of the fitted dose curve at least 0.9, where 1 is the maximum; inactive = score below 0.9)
Summary of the method: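 Undifferentiated H9 hESCs exposed 72 h, compound and media replaced every 24 h; final 24-h media analysed by UPLC-HRMS. Cystine normalized to C13 spike-in standard and median 0.1% DMSO control.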

[17] = STM_H9_OrnCyssISnorm_ratio: Stemina devTOX quickPredict H9 human embryonic stem cell (hESC)-based Assay for Ornithine (ORN):Cystine (CYSS) Ratio (AID 2283714)
Summary of the method: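 Undifferentiated H9 hESCs were exposed to compound for 72h with media and chemical replaced every 24h. Final 24-h conditioned media were deproteinized and analysed by UPLC-HRMS. ORN and CYSS peak areas were normalized to C13 internal standards and the ratio taken versus 0.1% DMSO.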

[18] = Tanguay_ZF_120hpf_ActivityScore_legacy: (Legacy) Oregon State University Tanguay Lab 120 Hour Post-fertilization zebrafish Assay Score for Activity (AID 2283742)
Summary of the method: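 Tropical 5D wild-type zebrafish embryos, dechorionated with pronase at 4 hpf, were exposed singly from 6 hpf to 120 hpf statically at 28C in 0.64% DMSO. Malformations and mortality were scored as binary by brightfield, with the activity score combining 18 morphology components.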

Measured: AC50

c1cc[n+]2c(c1)-c1cccc[n+]1CC2
active: [15] 8350 nM | [16] 1700 nM | [17] 2360 nM
inactive: all other assays above

Reference: PubChem BioAssay (EPA / NIEHS)
